# From PubChem BioAssay
# Mtb UGM inh = blocks M. tuberculosis UGM enzyme. P9WIQ1. purified UGM, fluorescence polarization probe displacement. inhibition, % at 10 µM. hit rate 0.06% among 320,000; in the data active means inhibition above about 10%, passing the limit was not always enough; inconclusive means no clear call, values can overlap the other calls
# GDH-TPI counter-1 = inhibits GDH-TPI coupling enzymes, artifact for Mtb FBA screen; GDH-TPI coupled enzyme counterscreen, NADH absorbance; hit rate 1.2% among 360,000; inhibition, % at 4.8 µM; in the data active means inhibition above about 30%;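 further: 0% = DMSO wells and 100% = wells lacking the enzyme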
# RecA intein inh = inhibitors of M. tuberculosis RecA intein splicing | cell-free RecA intein splicing, fluorescence | inhibition, % (no concentration beside the values) | hit rate 0.75% among 290,000 | P9WHJ3; in the data active means inhibition above about 30%; inconclusive means no clear call, values can overlap the other calls;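 further: 0% = vehicle wells and 100% = reference inhibitor control wells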
# Mtb bLac sens = beta-lactam sensitization of Mtb H37Rv; inhibition, % at 25 µM; M. tuberculosis H37Rv growth with meropenem, percent inhibition; hit rate 0.27% among 330,000; call rule not given here;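 further: growth measured after seven days incubation then overnight dye step; 0% = bacteria only wells and 100% = bacteria with antibiotic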
# Rv3671c protease = inhibitors of M. tuberculosis serine protease Rv3671c. P9WHR9. inhibition, % at 5.96 µM. hit rate 0.048% among 320,000; in the data active means inhibition above about 38%;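 further: extracellular domain of Rv3671c used as enzyme; 0% = enzyme with DMSO and 100% = no enzyme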
# Target sequence (P9WHR9 whole entry, looked up, the tested form may be a part): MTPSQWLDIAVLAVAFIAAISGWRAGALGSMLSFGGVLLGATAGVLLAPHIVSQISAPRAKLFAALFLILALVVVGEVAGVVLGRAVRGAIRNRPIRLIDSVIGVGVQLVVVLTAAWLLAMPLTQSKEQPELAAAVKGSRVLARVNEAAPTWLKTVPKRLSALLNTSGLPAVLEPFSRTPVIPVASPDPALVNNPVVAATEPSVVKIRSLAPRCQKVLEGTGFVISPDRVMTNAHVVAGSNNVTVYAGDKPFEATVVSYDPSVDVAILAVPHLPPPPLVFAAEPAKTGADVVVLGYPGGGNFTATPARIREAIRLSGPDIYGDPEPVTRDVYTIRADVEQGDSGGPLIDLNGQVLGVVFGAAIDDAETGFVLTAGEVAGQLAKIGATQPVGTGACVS
# FBA Mtb inh = inhibits M. tuberculosis FBA enzyme; hit rate 2.3% among 360,000; P9WQA3; inhibition, % at 1 µM; purified M. tuberculosis FBA, fluorescence read-out; AID 588726;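 further: 0% = vehicle and 100% = reference inhibitor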
# Mtb FBA confirm = confirmation of M. tuberculosis fructose-bisphosphate aldolase inhibitors | shares compounds with FBA Mtb inh | purified M. tuberculosis FBA, fluorescence read-out | inhibition, % at 1 µM | hit rate 78% among 5,600;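 further: 0% = vehicle wells and 100% = reference inhibitor wells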
# GDH-TPI counter-2 = inhibits GDH-TPI coupling enzymes, flagging Mtb FBA hits; shares compounds with FBA Mtb inh; GDH-TPI coupled enzyme counterscreen, fluorescence; hit rate 81% among 5,600; inhibition, % at 1 µM; in the data active means inhibition above about 10%
# Starred values were filed as active, the others as inactive; ? = inconclusive; · = no result shown; + = active, no number. Hits are enriched below; roughly 4% of the tested compounds scored in any of these assays. Unless noted, no stated cut-off is given here; in the data, active means inhibition above about 27%; inactive means the rest.
SMILES,Mtb UGM inh,GDH-TPI counter-1,RecA intein inh,Mtb bLac sens,Rv3671c protease,FBA Mtb inh,Mtb FBA confirm,GDH-TPI counter-2
Cc1ccc2c(CC(=O)OC(C)C(=O)Nc3ncc(Cl)cc3Cl)coc2c1 (configuration not stated),·,7,-7,-2,9,6,·,·
Cc1cc(C)nc(Sc2ccc(C=O)cc2[N+](=O)[O-])n1,-3,1,2,-4,5,-3,·,·
CN1/C(=C\C=N\O)C(C)(C)c2ccccc21,0,-5,-2,-1,-3,0,·,·
COc1ccc(C(=O)NCCNc2nc3ccc(C)cc3cc2C#N)cc1,0,8,-26,13,-7,47*,55*,42*
Nc1c(C(=O)NCc2ccc(F)cc2)c2nc3ccccc3nc2n1CCCN1CCOCC1,1,11,-149,100,14,48*,+,+
COC(=O)c1ccc2nc(NC(=O)C(C)(C)C)sc2c1,2,-2,0,70,4,-4,·,·
CC1(c2ccc3ccccc3c2)NC(=O)N(CC(=O)N2CCC(C(N)=O)CC2)C1=O (configuration not stated),0,1,-1,-2,3,54*,96*,63*
COc1ccc(N2CCN(c3cc(C)nc4ccc(OC)cc34)CC2)cc1,0,-1,1,60,12,1,·,·
Cc1cc(OCC(=O)NCc2ccncc2)c2c(C)c(C)c(=O)oc2c1,-2,3,1,1,-2,24,·,·
COc1cc2c(C#N)c(N3CCCCC3)nc(N)c2c(N)n1,5,19,-6,43,2,4,·,·
COc1ccccc1N1C(=O)c2ccccc2NC1c1cc(OC)c(OC)c(OC)c1 (configuration not stated),0,15,-7,-4,-8,55*,96*,65*
Cc1c(C)c2ccc(O[C@@H]3O[C@H](CO)[C@H](O)[C@H](O)[C@H]3O)c(C)c2oc1=O,-2,16,2,-3,·,34*,49*,44*
C=CCn1c(-c2cc3cccc(OC)c3o2)n[nH]c1=S,0,10,0,-8,8,44*,102*,72*
Nc1ccc2nn(-c3ccc(F)cc3)nc2c1,-1,17,-15,75,-7,37*,62*,52*
CCN1CCN(C(c2cccs2)C(C)NC(=O)c2c(F)cccc2F)CC1 (configuration not stated),0,1,-2,-4,-4,1,·,·
O=[N+]([O-])c1ccc2c(c1)nc1n2CCN(C2CCCCC2)C1,0,-2,5,-3,3,-3,·,·
CC(=O)CCc1c(C)nc2ccc(C(=O)O)cc2c1Cl,-2,8,-6,-3,-6,5,·,·
CCC(C)Sc1ccc(-c2nc3cnccn3c2NC2CCCCC2)cc1 (configuration not stated),3,12,-80,100,-4,29*,67*,57*
CC1=CC(C)(C)N2C(=O)C3(C(C#N)=C(N)Oc4cc(C)oc(=O)c43)c3cc(C)cc1c32 (configuration not stated),1,5,2,-4,0,-1,·,·
O=C1c2ccccc2NC(c2ccccc2)N1Cc1ccccc1 (configuration not stated),4,-8,6,-8,4,63*,39*,15*
O=C(c1cccc(F)c1)N1CCN(c2cccc(Cl)c2)CC1,0,-6,5,-5,1,4,·,·
COc1ccc(-c2ccc(S(=O)(=O)N3CCOCC3)cc2)cc1,0,-8,0,-6,-8,44*,75*,48*
O=C(CCS(=O)(=O)c1cccc2nonc12)N1CCOCC1,-4,17,1,0,4,-10,·,·
Cc1c(C)c2ccc(OCC(=O)N3CCC(C(=O)O)(c4ccccc4)CC3)c(C)c2oc1=O,2,9,1,2,-12,99*,103*,91*
CN1C2CCC1/C(=C\c1ccccc1)C(=O)/C2=C\c1ccccc1,3,30,-1,?,-4,-2,·,·
SMILES,Mtb UGM inh,GDH-TPI counter-1,RecA intein inh,Mtb bLac sens,Rv3671c protease,FBA Mtb inh,Mtb FBA confirm,GDH-TPI counter-2
CCC(NC(=O)OC(C)(C)C)C(=O)Oc1ccc2c3c(c(=O)oc2c1)CCC3 (configuration not stated),0,6,-13,1,-1,·,·,·
CCCN1C(=O)c2ccccc2NC1c1ccc(Br)cc1 (configuration not stated),1,13,4,-4,4,68*,68*,60*
CC(=O)Nc1ccc2c(c1)[nH]c(=O)c1ccccc12,·,20,·,·,·,50*,64*,45*
COC(=O)c1cc(=O)nc2sc(-c3cccs3)nn12,-3,29,-1,-4,-2,35*,6,0
O=C(N/N=C/C(Br)=C/c1ccccc1)c1ccccc1[N+](=O)[O-],0,12,4,7,-2,0,·,·
O=C(Nc1ccc2c(c1)nc1n2CCN(Cc2ccccc2)C1)NC1CCCCC1,-4,8,13,-5,-2,80*,16,11*
CC1(C(=O)NCc2cccc(Cl)c2)Cc2c(-c3ccccc3)ccnc2O1 (configuration not stated),·,0,·,·,·,0,·,·
N#Cc1c(-c2ccc(F)cc2)c2c([nH]c1=O)-c1ccccc1OC2,1,-8,-36,-1,5,105*,+,+
O=C(Cc1ccccc1)Nc1cccc(-c2nnc(-c3ccco3)o2)c1,-4,5,1,-16,-13,32*,38*,35*
CCOC(=O)N1CCN(C(=O)c2ccc3nc4ccsc4c(=O)n3c2)CC1,-2,25,-2,-9,0,29*,4,7
Cc1ccc(S(=O)(=O)Nc2cc(C(=O)Nc3cc(C)cc(C)c3)ccc2Cl)cc1,2,-2,14,-10,-43,4,·,·
O=C(CCC1CCCC1)NCCCNC(=O)CCC1CCCC1,2,6,1,6,-2,-3,·,·
CCCc1cc(NCCCN2CCOCC2)n2c(nc3ccccc32)c1C#N,-2,4,-101,-14,-1,101*,54*,41*
N#Cc1nc(COc2ccccc2)oc1NCCN1CCOCC1,-2,-5,-2,-15,8,3,·,·
COCCN1C=C(C(=O)OC)C(c2ccc(OC)c(OC)c2)C(C(=O)OC)=C1,0,10,3,-3,9,29*,135*,98*
Cc1cc(NC(=O)CCCC(=O)NCc2cccs2)no1,0,-8,·,7,-4,57*,88*,62*
CCn1c(=O)c2cc(C(=O)NCCN(C)C)sc2c2ccccc21,2,16,1,-1,1,62*,105*,89*
COc1cccc(C(=O)NCC(c2cccs2)N2CCc3ccccc32)c1 (configuration not stated),4,3,1,-9,4,2,·,·
C=CCOc1c(Br)cc(/C=N/NC(=O)Cc2ccc(C(F)(F)F)cc2[N+](=O)[O-])cc1OC,-2,-1,-2,2,-3,-2,·,·
CCC(C)(C)n1nnnc1CN(Cc1ccco1)Cc1cc2cc3c(cc2[nH]c1=O)OCO3,-1,14,-10,4,-3,35*,90*,97*
COc1ccc(-c2c(-c3ccccc3)n(C)c3ccccc23)cc1,0,7,·,0,2,41*,6,-1
